# According to PubChem BioAssay AID1053127 (Broad Institute, 2014):
# Potency and affinity values are given separately. Activity calls are given as the source filed them.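 The calls were made as follows: active = compounds whose fitted curve of lowered CTGF expression reaches half effect within a set concentration limit; inconclusive = flat moderate drop in CTGF, or unreliable curve fit; inactive = the rest.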
# Assay: YAP1 overexpression rescue of CTGF inhibition – DLD1 cells, RT-qPCR, cherry-pick, mechanism study for YAP1 pathway inhibitor project, dose response (AID 1053127)
# Details: DLD1 YAP1-overexpressing, CTGF mRNA qPCR, 24 h; series mostly up to 26 µM
row,Structure (SMILES),outcome
1,C[C@@H]1CN([C@H](C)CO)C(=O)CCCn2nncc2CO[C@@H]1CN(C)Cc1cccc(C(F)(F)F)c1,inactive
2,COc1ccc(S(=O)(=O)Nc2ccc3c(c2)C(=O)N([C@@H](C)CO)C[C@H](C)[C@@H](CN(C)S(=O)(=O)c2ccc(Cl)cc2)OCCCC[C@@H](C)O3)cc1,inactive
3,COc1ccccc1NC(=O)N1CCCCN2[C@@H](CO)[C@H](c3ccc(-c4cccc(C#N)c4)cc3)[C@@H]2C1,inactive
4,NCC[C@H]1CC[C@@H](NC(=O)NC2CCCCC2)[C@H](CO)O1,inactive
5,O=C(Nc1ccccc1)[C@@H]1[C@@H](CO)[C@@H]2Cn3c(cccc3=O)[C@H]1N2C(=O)c1ccc(F)cc1,inactive
6,N#Cc1cccc(-c2ccc3c(c2)[C@@H]2[C@@H](CCN2S(=O)(=O)c2ccc(F)cc2)[C@H](CO)N3)c1,inactive
7,C[C@@H]1CN([C@H](C)CO)S(=O)(=O)c2ccc(C#Cc3cccc(F)c3)cc2O[C@@H]1CN(C)S(=O)(=O)c1cn(C)cn1,inactive
8,O=C(Nc1ccc2c(c1)[C@H]1C[C@@H](CC(=O)N3CCc4ccccc4C3)O[C@H](CO)[C@H]1O2)c1ccc2c(c1)OCO2,inactive
9,O=C(Nc1cccc(F)c1)N1CCCCN2[C@H](C1)[C@H](c1ccc(C#Cc3cccnc3)cc1)[C@@H]2CO,inactive
10,COc1ccc(NC(=O)N2CCCCN3[C@@H](CO)[C@H](c4ccc(-c5ccccc5F)cc4)[C@@H]3C2)cc1,inactive
11,COCC(=O)N1CC[C@@H]2[C@H](CO)Nc3ccc(C#Cc4ccc(F)cc4)cc3[C@@H]21,inactive
12,CCS(=O)(=O)Nc1ccc2c(c1)C(=O)N(C)[C@H]1CC[C@H](CC(=O)N3CCN(C)CC3)O[C@H]1CO2,inactive
13,O=S(=O)(Cc1ccccc1)N1CC2(C1)[C@H](c1ccccc1)[C@H](CO)N2CC1CCCC1,inactive
14,C[C@@H]1CN([C@H](C)CO)C(=O)c2ccccc2-c2ccccc2CO[C@@H]1CN(C)Cc1cccc2c1OCCCO2,inactive
15,CO[C@@H]1CN(C)C(=O)c2cc(NS(=O)(=O)c3ccccc3C)ccc2OC[C@@H](C)N(S(=O)(=O)c2ccccc2)C[C@H]1C,inactive
16,CO[C@H]1CN(C)C(=O)c2cc(NC(=O)Nc3ccccc3F)ccc2OC[C@H](C)N(CCC(F)(F)F)C[C@@H]1C,inactive
17,Cc1ccc(S(=O)(=O)Nc2ccc3c(c2)CC(=O)N([C@H](C)CO)C[C@@H](C)[C@@H](CN(C)S(=O)(=O)c2ccccc2)O3)cc1,inactive
18,COc1cccc(C#Cc2ccc3c(c2)O[C@@H](CN(C)C(=O)CN2CCOCC2)[C@@H](C)CN([C@@H](C)CO)S3(=O)=O)c1,inactive
19,C[C@@H]1CN([C@H](C)CO)C(=O)c2ccccc2-c2ccccc2CO[C@@H]1CN(C)Cc1ccccc1C(F)(F)F,inactive
20,C[C@@H]1CN([C@H](C)CO)C(=O)c2cccc(NC(=O)c3nc4ccccc4s3)c2O[C@H]1CN(C)C(=O)Nc1ccc2c(c1)OCO2,inactive

row,Structure (SMILES),outcome
1,C[C@H]1CN([C@@H](C)CO)C(=O)c2cc(C#Cc3ccccc3)cnc2O[C@H]1CN(C)C(=O)c1ccccc1,inactive
2,COc1ccc2c3c([nH]c2c1)[C@H](CO)NCC31CCN(C(=O)Cc2cccnc2)CC1,inactive
3,O=C(Nc1ccc2c(c1)[C@H]1C[C@@H](CC(=O)N3CCc4ccccc4C3)O[C@@H](CO)[C@H]1O2)c1ccc2c(c1)OCO2,inactive
4,CCCNC(=O)N1[C@H](C#N)[C@@H](c2ccc(C#Cc3cccc(F)c3)cc2)[C@@H]1CO,inactive
5,O=C(CC1CC1)N1CC(=O)N2[C@H](CO)[C@@H](c3ccc(C#Cc4cccc(F)c4)cc3)[C@H]2C1,inactive
6,C[C@@H]1CC=CC[C@@H](c2cccc(Cl)c2)NC(=O)[C@H](Cc2ccccc2)N(C)C(=O)c2ccccc2O1 (mixture of isomers),inactive
7,CN1C(=O)c2cc(NC(=O)Cc3cccs3)ccc2OC[C@@H]2O[C@@H](CC(=O)NCCc3ccncc3)CC[C@H]21,inactive
8,CC(C)NC(=O)N[C@@H]1CC[C@H](CC(=O)NCCCN(C)C)O[C@@H]1CO,inactive
9,CN1C(=O)c2cc(NS(=O)(=O)c3ccccc3F)ccc2OC[C@@H]2O[C@@H](CC(=O)NC3Cc4ccccc4C3)CC[C@@H]21,inactive
10,C[C@@H]1CN([C@@H](C)CO)C(=O)c2cc(C#Cc3ccccc3)cnc2O[C@@H]1CN(C)C(=O)c1ccccc1,inactive
11,CC(=O)N1CCCCN2[C@@H](CO)[C@H](c3ccc(-c4ccccc4)cc3)[C@@H]2C1,inactive
12,COc1cccc(-c2ccc([C@@H]3[C@@H](C#N)N(C(=O)Cc4ccncc4)[C@@H]3CO)cc2)c1,inactive
13,C[C@@H]1CN([C@@H](C)CO)C(=O)c2ccccc2-c2ccccc2CO[C@@H]1CN(C)S(=O)(=O)c1cn(C)cn1,inactive
14,C[C@H]1CN([C@@H](C)CO)S(=O)(=O)c2ccc(-c3cncnc3)cc2O[C@@H]1CN(C)C(=O)NC1CCCC1,inactive
15,CCc1nc(N2[C@H](CO)[C@@H](c3ccccc3-c3ccc(F)cc3)[C@@H]2C#N)sc1C,inactive
16,C[C@@H]1CN([C@H](C)CO)C(=O)c2ccccc2-c2ccccc2CO[C@@H]1CN(C)Cc1ccc2c(c1)OCCN2C,inactive
17,CC(C)(C)S(=O)N1Cc2cc(C(=O)NCc3ccc4c(c3)OCO4)nc(-c3cccc(-c4cccc(F)c4)c3)c2[C@@H]1CCO (some centres undefined),inactive
18,CN(C)C(=O)c1ccc(-c2cccc(-c3nc(C(=O)NCc4ccccc4)cc4c3[C@@H](CCO)N([S@](=O)C(C)(C)C)C4)c2)cc1,inactive
19,CN1CCN(C(=O)C[C@@H]2CC[C@H]3[C@@H](COc4ccc(NC(=O)C5CCOCC5)cc4C(=O)N3C)O2)CC1,inactive
